Source: PubChem BioAssay
IL1B secr inh – inflammasome signaling inhibition, IL-1 beta readout; AID 743279; THP-1 LPS/ATP IL-1B secretion, AlphaLISA, 16 h; active compounds read low; activity change, % at 57.5 µM; 360,000 tested, 4.7% active; in the data active = activity change below about -50%; inconclusive = mostly about -30% to -49%
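THP-1 cells pretreated 1 hr with compounds (up to 57.5 uM final), then stimulated with LPS (250 ng/mL final) plus ATP (1.25 mM final); secreted IL-1B measured by AlphaLISA after 16 hr, decreased signal indicating inhibition.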
TDP1 cell noCPT – qHTS for Inhibitors of human tyrosyl-DNA phosphodiesterase 1 (TDP1): qHTS in cells in absence of CPT | Potency, µM (doses to about 46.2 µM), for the others: at the top dose activity change, negative = growth inhibition, hits mostly inhibitors | AID 686978, 2013 | DT40 Tdp1-/- hTDP1 cells, no CPT, ATP luminescence, 48 h | 420,000 tested, 15% active; also: potency is read from the fitted curve at half-maximal effect; nearly all actives have a fitted effect of over 55% in size
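Camptothecin absent (DMSO only). Human TDP1-complemented DT40 knockout cells, 400 cells/well, 37 °C for minimum 48 hr; ATP measured via CellTiter-Glo, 30 min dark incubation, luminescence.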
ELG1 repair inh – ELG1-dependent DNA repair inhibition. HEK293T ELG1-luciferase reporter, luminescence, 16 h; DNA damage induced by 5-fluorouridine. 330,000 tested, 2.3% active. Potency, µM (highest dose often 46.1 µM), inactives show at the top dose activity change, negative = inhibition, hits mostly inhibitors. AID 504467; also: potency is read from the fitted curve at half-maximal effect; nearly all actives have a fitted effect of over 55% in size
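HEK293T cells expressing luciferase-tagged ELG1 (2,000/well) received 5-Fluorouridine plus compound or DMSO for 16 hr at 37 °C. Luciferase was read by ONE-Glo luminescence after 30 min at room temperature.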
HT1080 IDH1KD tx – toxicity to HT-1080 IDH1 knockdown cells (counter line). HT-1080 IDH1 knockdown viability, ATP luminescence, 48 h. Potency, µM (series often up to 46.1 µM), inactives show at the highest dose activity, negative = toxicity, actives largely listed as cytotoxic. 360,000 tested, 2% active. AID 686971;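 also: potency is read from the fitted curve at half-maximal effect; 0% = DMSO wells and -100% = cell-free medium wells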
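Viability of IDH1-knockdown HT-1080 fibrosarcoma cells was assessed by CellTiter-Glo after 48 h at 37 °C with titrated compound; concentration-effect curves were classified by fit quality and response size.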
HT1080NT lethal – kills 2HG-producing HT-1080-NT fibrosarcoma cells. Potency, µM (series often up to 46.1 µM), inactives show at the highest dose activity, negative = less viability, usual class: cytotoxic. AID 686970. HT-1080-NT fibrosarcoma viability, CellTiter-Glo ATP luminescence, 48 h. 360,000 tested, 1.6% active;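 also: NT is the 2HG producing partner of a matched IDH1 knockdown line; potency is read from the fitted curve at half-maximal effect; 0% = DMSO-treated cells and -100% = media-only wells without cells; nearly all actives have a fitted effect of over 55% in size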
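A 48-hour cytotoxicity screen used HT-1080-NT cells plated 2 hours before compound delivery. ATP-based CellTiter-Glo luminescence measured viability, normalized to DMSO and no-cell controls.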
DT40 TDP1 CPT – growth inhibition of DT40 Tdp1-/-;hTDP1 cells with camptothecin (screen for TDP1 inhibitors). chicken DT40 Tdp1-/-;hTDP1 cells + 20 nM CPT, ATP luminescence, 48 h. 420,000 tested, 12% active. Potency, µM (doses to about 46.2 µM), inactives show top-dose activity change, negative = growth inhibition, most hits filed as inhibitors; also: potency is read from the fitted curve at half-maximal effect; nearly all actives have a fitted effect of over 55% in size
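Cell growth measured by CellTiter-Glo luminescence after a minimum 48 h, 37 C compound exposure with 20 nM CPT in Tdp1-knockout DT40 cells stably expressing hTDP1, seeded 400/well; qHTS titration format.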
* = called active by the depositor; i = inactive; ? = inconclusive; . = no result given; ! = a repeat was not active. Only some compounds are listed: those with a hit (about 19% of all), similar ones and a draw of the others. Unless noted, calls follow the shape of the dose curve; as a rule, active = well fitted curve in the direction sought with a large enough effect; inconclusive = small, poorly fitted or top-dose-only effect, or another doubt; inactive = no such curve, though single readings can be large; an effect the other way counts as inactive or inconclusive. Unless noted, % is scaled to controls: 0 for no effect and ±100 for the full control effect.

SMILES	IL1B secr inh	TDP1 cell noCPT	ELG1 repair inh	HT1080 IDH1KD tx	HT1080NT lethal	DT40 TDP1 CPT
COc1ccc(-c2nc3ccc(Cl)cn3c2Cc2ccccc2)cc1OC	-27	?	.	8%	-1%	-21%
CCCCc1ccc(NC(=O)N[C@@H](C)C(=O)O)cc1	21	5.2µM*	8%	-1%	22%	4.6µM*
CC1CC(C)(C)Nc2ccc(N=O)cc21 (stereo not drawn)	-105*	1.8µM*	?	18µM*	15µM*	2.3µM*
CCC(NC(=O)c1cc(COc2cc(C)c(Cl)c(C)c2)on1)c1ccncc1 (stereo not drawn)	-18	21µM*	-17%	-3%	-15%	?
Clc1cccc(-n2ncc3c(NCCCn4ccnc4)ncnc32)c1	.	?	.	.	.	21µM*
COc1ccc(-c2nc3ccccn3c2Nc2ccccc2C)cc1	.	?	.	-21%	-26%	11µM*
COc1ccc(S(=O)(=O)N2CCOCC2)cc1NC(=O)COC(=O)c1[nH]c(C)c(C(C)=O)c1C	31	-16%	?	-15%	-2%	-14%
Cc1cc(C)cc(NC(=O)[C@@H](NC(=O)c2ccco2)C(C)C)c1	8	0%	-6%	14%	17%	-1%
Cc1cc(C=O)c(C)n1-c1ccc(N2CCOCC2)c([N+](=O)[O-])c1	-4	?	9%	-13%	-9%	?
N#Cc1nc(-c2ccc(COc3ccccc3)o2)oc1N1CCN(c2ccccc2)CC1	.	-27%	.	.	.	-2%
CCOc1ccc(CCNC(=O)COC(=O)c2cccc(S(=O)(=O)N3CCOCC3)c2)cc1OCC	4	-21%	3%	4%	3%	-3%
Cc1onc(-c2ccccc2)c1NC(=O)N(Cc1ccccc1)C(C)C	0	?	12%	1%	8%	-15%
Cc1ccc(C(NC(=O)NCCCN2CCOCC2)=C(Cl)Cl)cc1F	-51*	13µM*	?	-1%	-21%	11µM*
O=C(CCN=C1NS(=O)(=O)c2ccccc21)OCc1cccc(Cl)c1	11	?	2%	3%	0%	-10%
CCC(c1nnnn1-c1ccc2c(c1)OCCO2)N1CCN(CC)CC1 (stereo not drawn)	6	-22%	.	11%	13%	8%
COC1CC(N)C2OC(c3ccccc3)OCC2O1 (stereo not drawn)	21	-19%	.	-3%	20%	-2%
COc1ccc(Nc2cc(C)c3ccccc3n2)cc1	-97*	?	?	-9%	-16%	-29%
C[C@H](CO)N1C[C@H](C)[C@@H](CN(C)Cc2ccc3c(c2)OCO3)Oc2ccc(NC(=O)Cn3cnnn3)cc2C1=O	12	-2%	?	11%	14%	10%
O=c1[nH][nH]c2c1[C@H](CCc1cccc(Cl)c1)O[C@H](C1CCCC1)C2	-20	?	.	7.3µM*	?	?
Cc1ccccc1NC(=O)CSc1nc2c(c(=O)n(C)c(=O)n2C)n1Cc1ccccc1F	.	-9%	.	.	.	0%
CCOc1ccc(Nc2ncnc3c2nc2n3CCCCC2)cc1	.	21µM*	.	.	.	?
CCN1C(=O)[C@H]2[C@@H](c3ccc(-c4ccc5c(c4)OCO5)c(OC)c3)N[C@@](C)(C(=O)OC)[C@H]2C1=O	16	?	0%	-8%	?	?
CCCNC(=O)CCc1c(C)nc2nc(CNC(=O)c3ccccc3)nn2c1C	.	-4%	.	.	.	14%
